Inconclusive results are not listed. Activity calls are given as the source filed them. Unless noted, calls come from the whole dose curve.
Legend:
[1] = qHTS assay to identify small molecule antagonists of the vitamin D receptor (VDR) signaling pathway - cell viability counter screen (AID 743225; active = well fitted curve in the direction sought with a large enough effect in the repeat runs; an effect the other way counts as inactive or inconclusive; note: nearly all actives have a fitted effect of over 50% in size)
In short: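 Same-well multiplex: following 16 h treatment of HEK 293T cells carrying a UAS-driven beta-lactamase reporter with compound and agonist (3 nM final), and a 2 h FRET substrate step, CellTiter-Glo was added and luminescence read after 30 min.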

[2] = qHTS assay to identify small molecule agonists of the NFkB signaling pathway - cell viability counter screen (AID 1159515); note: series mostly up to about 61 µM; nearly all actives have a fitted effect of over 55% in size
In short: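 Cells are seeded (2,000 NFkB-bla ME-180 per well), rested overnight, and dosed with DMSO-dissolved compounds for 5 hr at 37 C. Viability is then read by CellTiter-Glo luminescence after 30 min at room temperature.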

[3] = qHTS assay to identify small molecule agonists of the endoplasmic reticulum stress response signaling pathway (AID 1159516; active = well fitted activation curve with a large enough effect in the signal ratio in the repeat runs, not every such curve was filed as active; the % refers to the signal ratio; note: potency is the fitted concentration of half-maximal effect)
In short: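 Cells are seeded at 1,500 per well and incubated overnight. Compounds in DMSO are added for 5 hr at 37 C, then beta-lactamase FRET substrate for 2 hr at room temperature, and fluorescence at 460 and 530 nm is measured.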

[4] = molecular target: Nuclear receptor ROR-gamma (Homo sapiens) (UniProt P51449); experiment: qHTS assay to identify small molecule antagonists of the retinoid-related orphan receptor gamma (ROR-gamma) signaling pathway (AID 1159521; active = well fitted curve in the direction sought with a large enough effect in the repeat runs; an effect the other way counts as inactive or inconclusive; note: nearly all actives have a fitted effect of over 50% in size; note: potency is the fitted concentration of half-maximal effect)
In short: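 Inducible-expression reporter assay: doxycycline (1 uM final) switched on RORγ in CHO cells bearing a ROR response element-luciferase construct, with test compounds present from 2 h beforehand. Decreased luminescence after 16 h defined antagonist activity.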

[5] = qHTS assay to identify small molecule agonists of the AP-1 signaling pathway - cell viability counter screen (AID 1159525); note: nearly all actives have a fitted effect of over 55% in size
In short: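 Same-well cytotoxicity counter screen of the Tox21 10K library in ME-180 cells. The readout is ATP-dependent luminescence after 5 h compound treatment. Data are normalised to DMSO and tetra n-octyl ammonium bromide controls.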

[6] = qHTS assay to identify small molecule agonists of the AP-1 signaling pathway (AID 1159526)
[7] = qHTS assay to identify small molecule antagonists of the retinoid-related orphan receptor gamma (ROR-gamma) signaling pathway - cell viability counter screen (AID 1159520; active = well fitted curve in the direction sought with a large enough effect in the repeat runs; an effect the other way counts as inactive or inconclusive; note: nearly all actives have a fitted effect of over 50% in size)
In short: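 Tet-on ROR gamma CHO cells were given compounds for 2 hr, then doxycycline hyclate at 1 uM final, and incubated 16 hr at 37 C. Viability was measured as ATP content by CellTiter-Glo luminescence.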

[8] = qHTS assay to identify small molecule agonists of the RXR signaling pathway - cell viability counter screen (AID 1159529; active = well fitted curve in the direction sought with a large enough effect in the repeat runs; an effect the other way counts as inactive or inconclusive; note: nearly all actives have a fitted effect of over 50% in size; note: potency is the fitted concentration of half-maximal effect)
In short: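 Counter screen: CellTiter-Glo luminescence. Cells: RXR-alpha-UAS-bla HEK 293T. Medium: 2% charcoal-stripped FBS. Treatment: 16 h, 37 C. Reagent incubation: 30 min, RT.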

[9] = molecular target: Retinoic acid receptor RXR-alpha (Homo sapiens) (UniProt P19793); experiment: qHTS assay to identify small molecule agonists of the RXR signaling pathway (AID 1159527); note: nearly all actives have a fitted effect of over 35% in size
In short: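 Compounds in DMSO were added to RXR-alpha-UAS-bla HEK 293T cells kept in 2% charcoal-stripped serum, and incubated 16 hr at 37 C with 5% CO2. Reporter signal came from a 2 hr B/G FRET substrate step.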

Measured: Potency

Retinoic acid receptor RXR-alpha (Homo sapiens), sequence (P19793 whole entry, looked up): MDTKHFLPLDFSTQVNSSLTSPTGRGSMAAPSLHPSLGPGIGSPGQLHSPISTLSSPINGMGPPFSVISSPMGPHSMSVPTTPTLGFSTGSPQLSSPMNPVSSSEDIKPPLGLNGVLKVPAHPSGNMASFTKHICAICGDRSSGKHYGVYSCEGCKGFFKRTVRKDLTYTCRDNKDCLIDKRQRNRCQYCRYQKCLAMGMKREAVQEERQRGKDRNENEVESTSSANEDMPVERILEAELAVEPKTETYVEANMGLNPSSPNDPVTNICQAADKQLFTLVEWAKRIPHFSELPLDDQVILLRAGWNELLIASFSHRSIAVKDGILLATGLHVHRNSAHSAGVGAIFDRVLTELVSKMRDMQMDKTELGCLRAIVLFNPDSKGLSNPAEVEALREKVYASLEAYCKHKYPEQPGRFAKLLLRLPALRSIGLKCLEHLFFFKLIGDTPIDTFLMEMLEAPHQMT

CCN(CC)c1ccc2c(-c3ccccc3C(=O)O)c3ccc(=[N+](CC)CC)cc-3oc2c1
inactive: [1] | [2] | [3] | [4] | [5]

CC(C)C[C@H]1C(=O)N2CCC[C@H]2[C@]2(O)O[C@](NC(=O)[C@@H]3C=C4c5cccc6[nH]c(Br)c(c56)C[C@H]4N(C)C3)(C(C)C)C(=O)N12
inactive: [1] | [2] | [3] | [6]

C[C@H](CCC(=O)O)[C@H]1CC[C@H]2[C@@H]3CC[C@@H]4C[C@H](O)CC[C@]4(C)[C@H]3C[C@H](O)[C@]12C
inactive: [2] | [3] | [7] | [5]

CC(C)OC(=O)C(C)N(C(=O)c1ccccc1)c1ccc(F)c(Cl)c1 (configuration not stated)
inactive: [2] | [3] | [5] | [6] | [8]

CC1=CCCC(C)(C)C12CCC(C)O2 (configuration not stated)
inactive: [1] | [2] | [3] | [5] | [6]

COc1ccc(-c2nc3ccc(C4=NNC(=O)CC4C)cc3[nH]2)cc1 (configuration not stated)
not listed: [1] | [7] | [9]
inactive: all other assays above

CC[N+]1(CC)CCC(=C(c2ccccc2)c2ccccc2)C1C (configuration not stated)
not listed: [1] | [4] | [5]
inactive: all other assays above

Cc1cc(C(=O)O)ccc1[N+](=O)[O-]
not listed: [4] | [8]
inactive: all other assays above

CN1Cc2cc(C(=O)N3CCC(C4CCNCC4)CC3)ccc2NC(CC(=O)O)C1=O (configuration not stated)
not listed: [4] | [9]
inactive: all other assays above

CCc1cc(C2=C(C(=O)O)N(c3ccccc3C(F)(F)F)S(=O)(=O)c3ccccc32)cc2c1OCO2
not listed: [4] | [8] | [9]
inactive: all other assays above

O=C1CCC(=O)O1
not listed: [4] | [9]
inactive: all other assays above

O=S(=O)(Oc1ccc(Cl)cc1)c1ccccc1
not listed: [4] | [9]
inactive: all other assays above

CC(=O)c1ccc2c(c1)N(CCCN1CCC(CCO)CC1)c1ccccc1S2
inactive: [2] | [3] | [5]
active: [8] 10.7 µM

C[N+]1(CC2COC(c3ccccc3)(C3CCCCC3)O2)CCCCC1 (configuration not stated)
not listed: [4] | [5] | [8]
inactive: all other assays above

CCNc1cc(O)ccc1C
not listed: [4]
inactive: all other assays above

CCCCC(CC)CN1C(=O)C2C3C=CC(C3)C2C1=O (configuration not stated)
inactive: [2] | [3] | [7] | [4] | [8]

CCCCCCCCO[C@@H]1O[C@H](CO)[C@@H](O)[C@H](O)[C@H]1O
not listed: [4] | [7]
inactive: all other assays above

COc1cc(Cl)ccc1Oc1ccc(Cl)cc1Cl
not listed: [4] | [6] | [8]
inactive: all other assays above

CC(=O)[O][Al][O]C(C)=O
not listed: [4] | [9]
inactive: all other assays above

CCCCCCCCCCCC(=O)OC[C@@H](O)[C@H]1OC[C@H](OCCO)[C@H]1OCCO
not listed: [1] | [4]
inactive: all other assays above

CCCCCC[C@@H](O)C/C=C\CCCCCCCC(=O)OC
inactive: [2] | [3] | [8]

Brc1c2ccccc2cc2ccccc12
active: [3] 49.5 µM | [8] 35 µM
not listed: [4]
inactive: all other assays above

CCCC(=O)Nc1ccc(O)c(C(C)=O)c1
not listed: [4] | [9]
inactive: all other assays above

Cc1nn(C)c(Oc2ccccc2)c1/C=N/OCc1ccc(C(=O)OC(C)(C)C)cc1
active: [4] 0.486 µM
inactive: [2] | [3] | [6] | [8]

— PubChem BioAssay (Tox21)
